The source of these data is PubChem BioAssay.

Activity calls are given as the source filed them.

In one test the target is Albumin (Bos taurus) (UniProt P02769). In words: compounds binding labelled BSA control protein – biochemical, small-molecule microarray, Alexa647 label, 635/667 nm fluorescence, artefact control for SMM control protein annotation, profiling panel (AID 1118).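 Also: score merges 667 nm emission intensity and signal-to-noise per printed compound spot.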 Conditions: BSA-A647 binding, fluorescence 635 nm, higher = more signal.
Chain of Albumin (Bos taurus) (P02769 whole entry, looked up): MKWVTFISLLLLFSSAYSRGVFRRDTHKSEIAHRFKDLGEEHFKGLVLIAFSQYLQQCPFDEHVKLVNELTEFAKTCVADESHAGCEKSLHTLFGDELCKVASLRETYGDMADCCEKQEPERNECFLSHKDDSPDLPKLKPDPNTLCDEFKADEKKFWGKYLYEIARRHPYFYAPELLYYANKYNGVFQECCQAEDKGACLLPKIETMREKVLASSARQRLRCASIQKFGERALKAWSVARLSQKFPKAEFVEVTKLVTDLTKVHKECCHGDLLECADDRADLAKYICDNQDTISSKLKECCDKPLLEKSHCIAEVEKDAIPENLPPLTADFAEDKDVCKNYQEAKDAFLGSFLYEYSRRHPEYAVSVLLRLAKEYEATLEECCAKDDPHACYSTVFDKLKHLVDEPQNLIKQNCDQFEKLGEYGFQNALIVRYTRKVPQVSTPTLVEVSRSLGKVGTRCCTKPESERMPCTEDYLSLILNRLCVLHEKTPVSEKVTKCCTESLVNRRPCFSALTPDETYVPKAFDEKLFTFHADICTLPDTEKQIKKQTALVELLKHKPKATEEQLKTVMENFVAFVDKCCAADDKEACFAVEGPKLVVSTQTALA
The nature of test [1]: probe aXIP binding to arrayed compounds – biochemical, NeuroSMM set, 635/667 nm fluorescence, primary screen (AID 1119).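 Also: probe is the protein aXip251-270 applied at 1 µg/mL to compound-printed slides; binding of probe to printed compounds measured as 667 nm fluorescence plus signal to noise.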 The following applies: small-molecule microarray, higher = more signal, called active from +8 up or from −8 down.
Test [2] in a line: probe aNOTCH3 binding on compound microarray – biochemical, small-molecule microarray, 635/667 nm fluorescence, primary screen (AID 1120).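 Also: probe is a biotin-tagged antibody raised against NOTCH3 rather than NOTCH3 protein; score merges spot fluorescence near 667 nm with spot signal to noise.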 The following applies: higher = more signal.
Test [3] in a line: probe aNOTCH2 binding on compound microarray – biochemical, small-molecule microarray, 635/667 nm fluorescence, primary screen (AID 1121).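 Also: score merges feature fluorescence read at 667 nm with its signal to noise.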 Conditions: higher = more signal.
In test [4] the target is Carbonic anhydrase 2 (Homo sapiens) (UniProt P00918). In words: compounds binding carbonic anhydrase 2 – biochemical, small-molecule microarray, Alexa647-labelled CAII, profiling panel (AID 1122). Conditions: CAII-A647 binding fluorescence, higher = more signal.
Test [5] can be described thus: COS7 lysate on small-molecule microarray, probe aHis, 635 nm (AID 1123).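 Also: z-score combines 667nm fluorescence intensity with signal-to-noise per printed compound spot.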 Conditions: COS7 cell lysate, fluorescence, higher = more signal.
Test [6] in a line: probe aLAP1 signal on lysate-treated microarray – cell lysate, small-molecule microarray, COS7 lysate, primary screen (AID 1124).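 Also: lysate comes from COS7 cells expressing LAP1 and is applied at 0.3 µg/mL; score merges spot fluorescence near 667 nm with signal-to-noise over triplicate slides.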 Conditions: probe aLAP1, fluorescence, higher = more signal.
The next test deals with Sam68 (KHDRBS1). In words: compounds binding KHDRBS1 protein – biochemical, small-molecule microarray, 635 nm fluorescence, primary screen (AID 1125).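 Also: score merges 667 nm channel intensity with signal to noise over triplicate slides.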 The following applies: higher = more signal.
In test [7] the test system is Chordin-like protein 2 (CHRDL2). In words: compounds binding chordin-like 2 – biochemical, small-molecule microarray, 635 nm fluorescence, primary screen (AID 1126).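 Also: printed compound slides probed with Chrdl2 protein at 4 µg/mL for 1 h at 4 C; score merges 667 nm emission intensity with signal to noise over three replicate slides.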 The following applies: fluorescence 635 nm, higher = more signal.
The target in test [8] is Concanavalin-A (Canavalia ensiformis) (UniProt P02866). In words: compounds binding concanavalin A lectin – biochemical, small-molecule microarray, Alexa647 label, 635 nm, artefact control for SMM control protein annotation, primary screen (AID 1127).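 Also: z combines 667 nm emission intensity with signal-to-noise across three replicate slides.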 Conditions: ConA-A647 binding fluorescence, higher = more signal.
Chain of Concanavalin-A (Canavalia ensiformis) (P02866 whole entry, looked up): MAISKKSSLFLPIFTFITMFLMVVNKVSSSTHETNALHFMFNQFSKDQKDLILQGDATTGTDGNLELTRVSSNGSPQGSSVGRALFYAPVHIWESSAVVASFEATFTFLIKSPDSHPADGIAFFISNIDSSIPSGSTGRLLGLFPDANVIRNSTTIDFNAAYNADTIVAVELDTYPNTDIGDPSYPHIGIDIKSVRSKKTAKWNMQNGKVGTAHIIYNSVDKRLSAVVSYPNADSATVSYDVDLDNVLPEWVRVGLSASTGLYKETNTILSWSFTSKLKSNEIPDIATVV
Test [9] can be described thus: compounds binding Alexa647 anti-His antibody – biochemical, small-molecule microarray, 635 nm fluorescence, artefact control for SMM control protein annotation, primary screen (AID 1128).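 Also: score merges feature fluorescence with signal-to-noise for each printed compound spot.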 Conditions: higher = more signal.
Test [10] concerns Human papillomavirus type 1a E7 protein (residues 1-88). In words: HPV1a E7 small-molecule binders, primary screen, biochemical, small-molecule microarray, residues 1-88, 635 nm (AID 1129). Conditions: small-molecule microarray binding, fluorescence 635 nm; higher = more signal.
The target of test [11] is Focal adhesion kinase 1 (Homo sapiens) (UniProt Q05397). Kind of test: PTK2 protein binding on printed compound slides – biochemical, small-molecule microarray, 635/667 nm fluorescence, BSA, DTT, primary screen (AID 1130).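 Also: composite of spot emission at 667 nm and signal to noise over triplicate slides.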 Conditions: 635 nm fluorescence, higher = more signal.
Chain of Focal adhesion kinase 1 (Homo sapiens) (Q05397 whole entry, looked up): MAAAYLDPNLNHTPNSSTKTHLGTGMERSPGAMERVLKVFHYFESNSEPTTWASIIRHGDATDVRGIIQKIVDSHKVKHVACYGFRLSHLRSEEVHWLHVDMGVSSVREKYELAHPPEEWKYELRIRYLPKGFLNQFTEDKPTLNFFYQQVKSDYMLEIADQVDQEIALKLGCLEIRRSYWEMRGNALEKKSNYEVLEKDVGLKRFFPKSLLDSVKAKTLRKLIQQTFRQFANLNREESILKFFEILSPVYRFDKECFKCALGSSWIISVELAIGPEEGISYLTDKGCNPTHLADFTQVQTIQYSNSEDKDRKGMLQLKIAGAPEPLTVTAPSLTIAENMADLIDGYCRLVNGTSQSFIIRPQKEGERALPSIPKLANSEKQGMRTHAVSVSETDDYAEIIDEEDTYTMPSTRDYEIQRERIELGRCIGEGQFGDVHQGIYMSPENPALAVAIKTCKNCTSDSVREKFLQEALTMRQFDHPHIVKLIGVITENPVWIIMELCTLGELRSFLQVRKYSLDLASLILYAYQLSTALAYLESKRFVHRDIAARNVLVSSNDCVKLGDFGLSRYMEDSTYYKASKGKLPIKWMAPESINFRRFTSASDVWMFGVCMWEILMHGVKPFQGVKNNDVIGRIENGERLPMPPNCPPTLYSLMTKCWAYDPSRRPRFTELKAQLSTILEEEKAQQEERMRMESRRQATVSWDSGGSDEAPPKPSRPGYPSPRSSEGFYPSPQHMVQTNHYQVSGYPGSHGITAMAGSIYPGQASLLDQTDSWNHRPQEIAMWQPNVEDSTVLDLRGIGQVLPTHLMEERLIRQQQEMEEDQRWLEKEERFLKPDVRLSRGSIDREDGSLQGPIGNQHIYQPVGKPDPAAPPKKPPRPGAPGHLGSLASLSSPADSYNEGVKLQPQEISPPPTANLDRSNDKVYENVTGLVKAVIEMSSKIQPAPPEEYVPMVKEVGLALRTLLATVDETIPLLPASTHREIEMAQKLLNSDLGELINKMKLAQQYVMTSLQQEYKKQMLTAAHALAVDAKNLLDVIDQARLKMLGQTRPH
Test [12] has as its system Fibrinogen (Alexa647-labelled). Kind of test: Alexa647-fibrinogen binding to printed small molecules – biochemical, small-molecule microarray, 635/667 nm fluorescence, artefact control for SMM control-protein annotation, profiling panel (AID 1131).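 Also: z-score merges 667 nm fluorescence with per-spot signal-to-noise over triplicate slides.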 Conditions: fibrinogen-A647 binding fluorescence, higher = more signal.
Test [13] has as its target Follistatin (Homo sapiens) (UniProt P19883). In words: FST protein binding to printed compounds – biochemical, small-molecule microarray, 635/667 nm fluorescence, primary screen (AID 1132). The following applies: 635 nm fluorescence, higher = more signal.
Test [14] concerns the target Fibroblast growth factor 2 (Homo sapiens) (UniProt P09038). In words: basic fibroblast growth factor binding to printed compounds – biochemical, small-molecule microarray, 635/667 nm fluorescence, primary screen (AID 1133). The following applies: FGF2, fluorescence 635/667, higher = more signal.
Test [15] in a line: JC-1 mitochondrial potential readout, lung cancer cells – cell-based, A549, JC-1 fluorescence, basal, 24 h, 100 nL, profiling panel (AID 1138).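 Also: A549 lung adenocarcinoma cells under basal conditions with no added stimulus; test concentration not given here.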 The following applies: higher = more signal.
For another test, the system named is Lefty1. Kind of test: Lefty1 protein binding to printed compounds – biochemical, small-molecule microarray, 635/667 nm fluorescence, primary screen (AID 1139). Conditions: fluorescence 635/667, higher = more signal.
Test [16] has as its system wheat germ agglutinin (Triticum aestivum), Alexa647-labelled. Kind of test: Alexa647-WGA lectin binding to printed small molecules – biochemical, small-molecule microarray, 635/667 nm fluorescence, artefact control for SMM control-protein annotation, profiling panel (AID 1140).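 Also: score merges 667 nm feature emission with signal to noise over triplicate slides.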 Conditions: WGA-A647 binding, 635 nm fluorescence, higher = more signal.
Test [17] concerns the target Luciferin 4-monooxygenase (Photinus pyralis) (UniProt P08659). In words: inhibition of purified Photinus pyralis luciferase – biochemical, luminescence, purified enzyme, 2006 set, primary screen (AID 1141).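 Also: cell-free assay with purified firefly luciferase at 100 ng per well in PBS; test concentration not given here.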 The following applies: purified firefly luciferase, SteadyGlo luminescence, 30 min; higher = more signal, called active from +8 up or from −8 down.

Chain of Fibroblast growth factor 2 (Homo sapiens) (P09038 whole entry, looked up): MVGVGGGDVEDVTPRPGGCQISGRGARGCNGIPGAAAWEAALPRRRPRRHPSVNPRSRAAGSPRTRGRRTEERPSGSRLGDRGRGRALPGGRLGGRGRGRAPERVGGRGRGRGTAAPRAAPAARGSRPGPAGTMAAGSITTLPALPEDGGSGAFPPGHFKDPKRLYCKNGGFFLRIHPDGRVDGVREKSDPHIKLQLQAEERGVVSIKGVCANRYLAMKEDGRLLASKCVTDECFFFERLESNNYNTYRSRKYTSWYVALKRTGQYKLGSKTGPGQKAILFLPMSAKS
Chain of Follistatin (Homo sapiens) (P19883 whole entry, looked up): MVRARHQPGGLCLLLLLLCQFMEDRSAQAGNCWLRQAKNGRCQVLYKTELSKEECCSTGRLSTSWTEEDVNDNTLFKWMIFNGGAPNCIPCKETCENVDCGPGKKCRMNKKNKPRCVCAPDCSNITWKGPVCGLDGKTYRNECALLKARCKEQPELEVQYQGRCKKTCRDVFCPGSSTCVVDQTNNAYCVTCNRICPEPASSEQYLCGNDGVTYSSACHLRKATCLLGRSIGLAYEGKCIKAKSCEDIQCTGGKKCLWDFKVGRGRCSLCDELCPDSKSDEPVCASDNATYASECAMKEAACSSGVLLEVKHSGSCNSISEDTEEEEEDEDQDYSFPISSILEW
Chain of Luciferin 4-monooxygenase (Photinus pyralis) (P08659 whole entry, looked up): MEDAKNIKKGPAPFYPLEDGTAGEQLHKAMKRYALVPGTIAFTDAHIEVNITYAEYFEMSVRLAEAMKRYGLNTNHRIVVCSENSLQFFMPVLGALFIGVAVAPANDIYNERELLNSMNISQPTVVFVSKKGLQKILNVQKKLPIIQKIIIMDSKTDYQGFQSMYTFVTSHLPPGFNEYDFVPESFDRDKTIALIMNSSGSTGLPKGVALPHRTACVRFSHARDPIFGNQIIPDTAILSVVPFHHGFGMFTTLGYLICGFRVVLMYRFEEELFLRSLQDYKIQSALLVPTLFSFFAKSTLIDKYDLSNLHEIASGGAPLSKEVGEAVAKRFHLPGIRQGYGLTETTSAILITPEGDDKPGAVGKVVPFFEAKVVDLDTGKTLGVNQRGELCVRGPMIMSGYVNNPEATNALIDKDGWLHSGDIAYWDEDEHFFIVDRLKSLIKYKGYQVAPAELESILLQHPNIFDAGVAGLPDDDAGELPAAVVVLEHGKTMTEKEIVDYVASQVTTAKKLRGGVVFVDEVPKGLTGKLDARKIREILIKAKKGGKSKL

Take `CC(c1ccccc1)C(O)C1C=CC2C(=O)N(Cc3ccccc3)C(=O)C2N1n1cnnc1` (stereo not given): the composite z-score in the test with Albumin (Bos taurus) was 0.405; in [2], 0.178; in [3], -0.046; in test [4] it was 0.415; in [5], 1.06; in [6] it was -0.0771. Also, the composite z-score is 0.669 in the test on Sam68 (KHDRBS1); -0.226 in test [7]; 0.851 in [8]; 0.509 in test [9]; 0.914 in test [10]; 0.146 in test [11]. In addition, the composite z-score was 0.654 in [12]; 0.374 in test [13]; 0.408 in test [14]; -0.133 in the test with Lefty1; 0.532 in test [16]. Further, the composite Z-score in test [1] is 0.171 (inactive). The z-score in test [15] is -1.27; in test [17] it was 1.52 (inactive).
In the case of `CN(C)CCCN1C(=O)[C@@]2(c3ccc([N+](=O)[O-])cc3)CC(=O)N(C3CCCCC3)[C@@H]2c2ccc(CO)cc21`, the composite z-score with Albumin (Bos taurus) was -0.4; in test [2], -0.0665; in [3], -0.0455; in [4] it was -0.622; in [5], -0.317; in test [6] it was -0.233. For the same compound, the composite z-score was -0.395 in the test on Sam68 (KHDRBS1); -0.137 in test [7]; 0.209 in test [8]; 0.0598 in [9]; -1.05 in [10]; -0.042 in test [11]. Besides, the composite z-score is -0.916 in [12]; 0.0687 in test [13]; 0.836 in test [14]; -0.262 with Lefty1; 0.12 in test [16]. In test [1], the composite Z-score was 0.0831 (inactive). In addition, the z-score was -0.493 in test [15] and 1.2 (inactive) in [17].
As to `CCCNC(=O)[C@@]1(C)c2ccccc2C(=O)N(Cc2ccc(OC(F)(F)F)cc2)[C@H]1c1ccc(CO)cc1`, the composite z-score is 0.132 with Albumin (Bos taurus); -0.0397 in [2]; -0.0035 in test [3]; 0.267 in [4]; -0.517 in test [5]; 0.727 in [6]. Further, the composite z-score with Sam68 (KHDRBS1) is 0.565; in [7] it was -0.602; in [8] it was 0.949; in test [9], -0.607; in [10] it was 1.11; in test [11] it was 0.275. The composite z-score in test [12] is 0.264; in [13], 0.778; in test [14], 0.557; with Lefty1, -0.526; in test [16], 0.419. Besides, the composite Z-score in [1] is 2.11 (inactive). Also, the z-score in test [15] is 1.07; in test [17], -0.166 (inactive).
In the case of `NC(=O)NCC#Cc1ccc2c(c1)[C@]1(C(=O)N2)[C@H](c2ccc(O)cc2)N2[C@H](c3ccccc3)[C@H](c3ccccc3)OC(=O)[C@H]2[C@@H]1C(=O)N1CCN(c2ncccn2)CC1`, the composite z-score was 0.317 with Albumin (Bos taurus); 0.191 in test [2]; -0.0048 in test [3]; 0.396 in [4]; 1.64 in test [5]; 0.32 in test [6]. The composite z-score in the test with Sam68 (KHDRBS1) is -0.0586; in test [7], -0.165; in [8], 0.377; in [9] it was 1.05; in test [10] it was 0.855; in test [11] it was -0.75. Besides, the composite z-score was 0.486 in test [12]; 0.743 in test [13]; -0.0346 in test [14]; -0.112 with Lefty1; 0.297 in [16]. The composite Z-score in test [1] is 1.24 (inactive). Further, the z-score in [15] was -1.1; in test [17], -1.43 (inactive).
Turning to `O=C(NCC(O)CO)[C@]1(CCS(=O)(=O)c2ccccc2)N=C(c2ccc(OCCCO)cc2)O[C@@H]1c1ccccc1` (stereo not given in full), the composite z-score was 1.11 in the test with Albumin (Bos taurus); -0.095 in [2]; -0.0392 in [3]; 0.761 in [4]; 3.41 in test [5]; 0.944 in [6]. The composite z-score in the test on Sam68 (KHDRBS1) was 1.23; in test [7], -1.41; in test [8], 0.87; in [9], 1.14; in [10], 1.27; in [11], 0.516. The composite z-score was 0.976 in [12]; 0.866 in test [13]; -0.702 in test [14]; -1.11 in the test on Lefty1; 1.54 in test [16]. In addition, the composite Z-score in test [1] is -0.262 (inactive). Moreover, the z-score in test [15] is 0.439; in test [17], 0.0334 (inactive).
